PAFAH1B2 inh: PAFAH1B2 (human) inhibition; P68402; recombinant PAFAH1B2, FP-rhodamine activity probe, fluorescence polarization; inhibition, % at 3.39 µM; 340,000 tested, 1.2% active; AID 492953;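 active means inhibition above the mean of all tested compounds plus 3 SD, cut at about 24% in these data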;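 further: 0% = enzyme with DMSO and 100% = wells lacking PAFAH1B2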
Target sequence (P68402 whole entry, looked up): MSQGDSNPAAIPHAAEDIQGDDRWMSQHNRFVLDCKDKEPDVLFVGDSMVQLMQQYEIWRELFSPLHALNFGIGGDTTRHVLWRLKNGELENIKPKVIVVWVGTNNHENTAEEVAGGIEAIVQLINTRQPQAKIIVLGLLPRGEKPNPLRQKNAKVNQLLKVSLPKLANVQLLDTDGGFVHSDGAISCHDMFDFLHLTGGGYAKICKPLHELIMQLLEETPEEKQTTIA
PAFAH2 inh: inhibitors of human PAFAH2; Q99487; recombinant PAFAH2, FP-rhodamine activity probe, fluorescence polarization; inhibition, % at 3.39 µM; 340,000 tested, 0.99% active;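 active means inhibition above the mean over all tested compounds plus 3 SD, cut at about 30% in these data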;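 further: inhibitors block probe labeling of enzyme so polarization drops; 0% = enzyme with DMSO and 100% = wells lacking PAFAH2 protein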
rCAG RNA binder: molecules binding r(CAG) RNA repeats. r(CAG) RNA repeat, TO-PRO-1 dye displacement fluorescence. inhibition, % at 3 µM. 370,000 tested, 1.3% active;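 active means inhibition above the plate cutoff, the mean of all test compounds on that plate plus 3 SD, cut at about 35% in these data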;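 further: 0% = DMSO alone and 100% = 100 µM mitoxantrone as full dye displacement; higher means more dye released from RNA so lower well fluorescence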
EBNA-1 inh: blocks EBNA-1 binding to DNA; EBNA-1 DNA binding, fluorescence polarization; AID 1950; inhibition, % at 14.8 µM; 300,000 tested, 0.34% active; in the data active means inhibition above about 28%
ZTA counter: counter-screen for EBNA-1 inhibitors: inhibitors of Epstein-Barr virus ZTA; AID 2234; ZTA-DNA binding, fluorescence polarization; inhibition, % at 11 µM; P03206; 320,000 tested, 0.15% active; in the data active means inhibition above about 33%
Target sequence (P03206 whole entry, looked up): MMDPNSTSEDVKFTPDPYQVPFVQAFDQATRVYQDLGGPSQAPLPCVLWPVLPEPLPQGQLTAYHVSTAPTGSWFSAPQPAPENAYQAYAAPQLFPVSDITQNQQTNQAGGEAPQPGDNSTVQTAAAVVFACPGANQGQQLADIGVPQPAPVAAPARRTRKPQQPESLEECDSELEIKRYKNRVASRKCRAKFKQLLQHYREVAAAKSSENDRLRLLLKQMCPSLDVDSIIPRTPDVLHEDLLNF
PAFAH1B3 FP inh: PAFAH1B3 (human) inhibition; Q15102; recombinant PAFAH1B3, FP-rhodamine probe, fluorescence polarization; inhibition, % at 3.39 µM; 340,000 tested, 0.28% active; AID 492972;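 active means inhibition above the screen-wide average of all tested compounds plus 3 SD, cut at about 25% in these data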;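 further: 0% = enzyme with DMSO only and 100% = wells lacking PAFAH1B3 protein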
Target sequence (Q15102 whole entry, looked up): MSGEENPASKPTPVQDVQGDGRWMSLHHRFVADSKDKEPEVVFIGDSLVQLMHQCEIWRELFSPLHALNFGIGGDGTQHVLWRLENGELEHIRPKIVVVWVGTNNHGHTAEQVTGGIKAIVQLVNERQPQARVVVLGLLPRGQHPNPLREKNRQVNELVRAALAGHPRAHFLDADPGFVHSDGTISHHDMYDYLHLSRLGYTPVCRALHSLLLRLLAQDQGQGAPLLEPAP
rCAG binder conf: r(CAG) RNA repeat binding, confirmation; shares compounds with rCAG RNA binder; TO-PRO-1 dye displacement fluorescence; inhibition, % at 3 µM; 4,300 tested, 70% active;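 active means inhibition above a per-plate cutoff, the mean inhibition of sample wells plus 3 SD, cut at about 35% in these data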;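 further: loss of TO-PRO-1 fluorescence as compound displaces dye from 1x1 AA loop RNA; 0% = DMSO only wells and 100% = 100 µM mitoxantrone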
dCAG dye counter: DNA CAG dye complex inhibition counter-screen | inhibition, % at 3 µM | shares compounds with rCAG RNA binder | AID 652068 | d(CAG) DNA oligo TO-PRO-1 dye displacement, fluorescence | 4,300 tested, 94% active;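 active means inhibition above its plate's cutoff, the mean test-well inhibition plus 3 SD, cut at about 4.8% in these data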;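 further: 0% = DNA dye mix with DMSO and 100% = 100 µM mitoxantrone; hits displace the dye from DNA and so lower well fluorescence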
dCAG dye DR: disrupts DNA CAG TO-PRO-1 complex in dose response. DNA CAG/GTC duplex TO-PRO-1 dye displacement fluorescence. 250 tested, 20% active. IC50, µM. AID 686960. shares compounds with rCAG RNA binder; in the data active means IC50 below about 10 µM
The depositor's hits bear a star; nt = no result shown. This is a sample that favours compounds with a hit; in the whole collection about 2.9% have one here.

SMILES | PAFAH1B2 inh | PAFAH2 inh | rCAG RNA binder | EBNA-1 inh | ZTA counter | PAFAH1B3 FP inh | rCAG binder conf | dCAG dye counter | others
O=c1[nH]c2ccc(S(=O)(=O)N3CCC(Cc4ccccc4)CC3)cc2o1 | 29* | 4 | 48* | -17 | 17 | 0 | 46* | 14*
CN(C)c1ccc(O)c2c1CC1CC3[C@@H](N(C)C)C(=O)C(C(N)=O)=C(O)[C@]3(O)C(=O)C1=C2O (stereo partly drawn) | 12 | 33* | 64* | 6 | -11 | 29* | 46* | 18*
N#C/C(=C(/O)CN1CCN(c2ccccc2F)CC1)c1nc(-c2ccccc2)cs1 | 4 | 5 | 58* | -10 | -9 | 13 | 49* | 16*
O=C(O)CCC(=O)Nc1ccc(-c2csc(Nc3cccc4ccccc34)n2)cc1 | 4 | 11 | 49* | nt | 15 | 2 | 49* | 18*
CC(=O)c1cccc(NC(=O)C(OC(=O)c2ccccc2NS(=O)(=O)c2cccs2)c2ccccc2)c1 (stereo not drawn) | -24 | -56 | 43* | 11 | 9 | -54 | 36* | 17*
COc1ccccc1NC(=O)c1ccc(NS(=O)(=O)c2ccc(F)c(F)c2F)cc1 | 4 | 4 | 44* | 10 | 11 | 7 | 28 | 6.1*
COc1cccc(/C=C(/C#N)c2ccc(F)cc2)c1OCc1cccc(C(=O)O)c1 | 13 | 1 | 51* | 7 | 1 | 6 | 49* | 15*
CC(C)CC(C(=O)Nc1oc(-c2ccco2)c(-c2ccco2)c1C#N)N1C(=O)c2ccccc2C1=O (stereo not drawn) | 3 | 18 | 78* | -4 | 5 | 7 | 74* | 36*
Cc1cc(C)cc(N(C(=O)c2cccs2)C2C=CS(=O)(=O)C2)c1 (stereo not drawn) | 1 | 2 | -2 | 2 | 11 | -15 | nt | nt
O=C(O)c1ccc2nc(-c3ccco3)c(-c3ccco3)nc2c1 | 24* | 40* | 42* | nt | nt | 52* | 47* | 12*
N#Cc1ccsc1NC(=O)COC(=O)c1ccc(NC(N)=O)cc1 | -9 | 5 | 13 | -12 | 5 | -18 | nt | nt
COc1ccc(CNc2cccc3[nH]c(C(F)(F)F)nc23)cc1OC | 8 | 6 | 44* | 3 | 4 | 12 | 13 | 9.4*
O=C(O)C/C(=C\c1cc(Cl)c2c(c1)OCO2)c1nc2ccccc2s1 | 6 | 19 | 47* | -19 | -7 | 11 | 45* | 18*
COc1ccc(N2CCN(CCCNC(=O)COc3ccc(C)cc3)CC2)cc1 | nt | nt | -2 | nt | nt | nt | nt | nt
C#CCCCN([C@@H](CC(C)C)C(=O)OC)S(=O)(=O)c1ccccc1Br | nt | nt | 0 | nt | nt | nt | nt | nt
COC[C@H]1CCCN1c1cccc2c1S(=O)(=O)N1CC[C@H](C1)O2 | nt | nt | 2 | nt | nt | nt | nt | nt
COCCCNC(=O)c1ccc(Cn2c(=O)c3ccccc3n(Cc3ccc([N+](=O)[O-])cc3)c2=O)cc1 | nt | nt | 5 | nt | nt | nt | nt | nt
CC(=O)N(c1ccc2oc(=O)sc2c1)S(=O)(=O)c1cccs1 | 4 | 23 | 30 | -7 | -1 | 5 | nt | nt
CC(C)NC(=O)c1onc(CSc2cccc3ccccc23)c1C(=O)O | 17 | 10 | 36* | -2 | 18 | 10 | 30 | 7.2*
O=C(Nc1ccc(Cl)cc1)C1CCCN1S(=O)(=O)c1cccnc1 (stereo not drawn) | nt | nt | 4 | nt | nt | nt | nt | nt
O=C1/C(=C/c2cccnc2)CCc2c1[nH]c1ccccc21 | 1 | -3 | 2 | 6 | -4 | 8 | nt | nt
Cc1ccc(NC2=C(Cl)C(=O)c3ccccc3C2=O)cc1 | 9 | 9 | -1 | 7 | -7 | 16 | nt | nt
CC(OC(=O)c1ccc(NS(=O)(=O)c2ccc3[nH]c(=O)[nH]c3c2)cc1)C(N)=O (stereo not drawn) | 5 | 5 | 3 | -3 | 0 | -4 | nt | nt
CC1=CC(c2ccc(Cl)cc2)n2nc(NS(=O)(=O)c3ccc(C)cc3)nc2N1 (stereo not drawn) | 6 | 9 | 47* | 1 | 7 | 5 | 52* | 17*
Cc1oc(-c2ccccc2)cc1C(=O)NC(Cc1c[nH]c2ccccc12)C(=O)O (stereo not drawn) | -1 | 5 | 40* | 2 | 1 | 12 | 52* | 18*
SMILES | PAFAH1B2 inh | PAFAH2 inh | rCAG RNA binder | EBNA-1 inh | ZTA counter | PAFAH1B3 FP inh | rCAG binder conf | dCAG dye counter | others
CC(OC(=O)c1ccc(NS(=O)(=O)c2ccc3[nH]c(=O)[nH]c3c2)cc1)C(=O)Nc1ccc(Cl)cc1 (stereo not drawn) | -12 | -28 | 43* | 2 | 18 | -13 | 28 | 13*
COc1cccc(CCNC(=O)CCc2nc(-c3ccccc3F)no2)c1 | nt | nt | 2 | nt | nt | nt | nt | nt
CC(=O)N(c1ccc2oc(=O)sc2c1)S(=O)(=O)c1cccc2cccnc12 | 10 | 8 | 37* | 4 | 10 | 7 | 6 | 5.3*
CC1(C(=O)NS(=O)(=O)c2ccc(Cl)s2)CCN1C(=O)Cc1ccc(-c2ccccc2)cc1 (stereo not drawn) | nt | nt | 74* | nt | nt | nt | 75* | 38*
O=[N+]([O-])c1cc(-c2nnc(N3CCOCC3)c3ccccc23)ccc1N1CCOCC1 | 5 | -4 | 90* | -11 | -1 | 7 | 1 | 2
CCOC(=O)[C@]12CCCC=C1N(CCCOC)C(=O)[C@@H]2CC(=O)NCc1ccc(C)o1 | nt | nt | -2 | nt | nt | nt | nt | nt
COc1ccc(C)cc1NC(=O)COC(=O)c1ccccc1SCC(=O)N1CCCC1 | 1 | 11 | -2 | 4 | -13 | -4 | nt | nt
CCN(CC)c1ccc2nc3c4ccccc4c(=O)cc-3oc2c1 | nt | nt | 2 | nt | nt | nt | nt | nt
Cc1ccccc1N1CC(=O)N(c2ccccc2C)CC1=O | 4 | -14 | -2 | 6 | -1 | 2 | nt | nt
COC(=O)C1CN(Cc2cn(Cc3ccccc3)nn2)CCS(=O)(=O)N1Cc1ccccc1 (stereo not drawn) | nt | nt | 0 | nt | nt | nt | nt | nt
CC[C@@]1(c2ccc(C)cc2)C(=O)N(C(=O)OC(C)C)N1C(=O)OC(C)C | nt | nt | -1 | nt | nt | nt | nt | nt
O=NN(Cc1cccnc1)C(=O)NC1CCCCC1 | nt | nt | 1 | nt | nt | nt | nt | nt
Cc1nn(CCC(=O)NNC(=O)Nc2ccccc2)c(C)c1[N+](=O)[O-] | nt | nt | 2 | nt | nt | nt | nt | nt
O=C(/C=C/c1cccs1)Nc1nc(-c2ccccc2)cs1 | -2 | -34 | 11 | -6 | -15 | -6 | nt | nt
CCn1c(C)c(/C=N/Nc2nc3ccccc3s2)c2ccccc21 | 2 | 1 | 47* | 7 | 15 | 3 | 32 | 15*
CC(Sc1nc2ccccc2c(=O)n1CCc1ccc(S(N)(=O)=O)cc1)C(=O)NC(N)=O (stereo not drawn) | 0 | -8 | 2 | -6 | 2 | 4 | nt | nt
Cc1csc(NC(=O)CSc2nnc(NC(=O)C3CC(=O)N(c4ccccc4)C3)s2)n1 (stereo not drawn) | -4 | 4 | 18 | -8 | 9 | 7 | nt | nt
COC(=O)CC1=NN(c2ccccc2)C(=O)/C1=C\c1ccc(OC)cc1 | 5 | 7 | 42* | 10 | -6 | 6 | 29 | 8.3*

Source: PubChem
